The source made the active and inactive calls.
What was measured:
[1] = test system: Plasmodium falciparum Sir2 (PF13_0152, Sir2A); assay: Plasmodium falciparum Sir2A binding compounds – biochemical, small-molecule microarray, 635 nm fluorescence, primary screen (AID 1098); settings: fluorescence 635 nm, higher = more signal;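 further: score merges spot fluorescence intensity with its signal-to-noise ratio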
[2] = probe aDKK1 binding to arrayed compounds – biochemical, biotinylated probe, 635/667 nm fluorescence, primary screen (AID 1099); settings: small-molecule microarray, higher = more signal;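 further: score merges 667nm spot fluorescence with signal to noise across triplicate slides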
[3] = probe aCHRDL2 binding to arrayed compounds – biochemical, biotinylated probe, 635/667 nm fluorescence, primary screen (AID 1100); settings: small-molecule microarray, higher = more signal
[4] = change in splice reporter luminescence, either direction, cell-based, HEK293, spliceosome inhibition project, primary screen (AID 1101); settings: HEK293 splicing luciferase reporter, 24 h, higher = more signal, called active from +8 up or from −8 down;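 further: HEK293 cells carrying a splicing-competent luciferase reporter gene; test concentration not given here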
[5] = biological target: Fibroblast growth factor 10 (Homo sapiens) (UniProt O15520); assay: compounds binding fibroblast growth factor 10 – biochemical, small-molecule microarray, 635 nm fluorescence, primary screen (AID 1102); settings: FGF10 binding, fluorescence 635 nm, higher = more signal
Sequence of Fibroblast growth factor 10 (Homo sapiens) (O15520 whole entry, looked up): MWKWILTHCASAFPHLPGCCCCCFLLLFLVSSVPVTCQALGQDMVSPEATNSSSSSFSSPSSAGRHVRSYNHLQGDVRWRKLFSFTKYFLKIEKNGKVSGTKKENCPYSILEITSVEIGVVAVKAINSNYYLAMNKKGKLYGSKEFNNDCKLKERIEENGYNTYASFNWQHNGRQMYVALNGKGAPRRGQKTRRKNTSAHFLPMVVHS

[6] = test system: glycogen synthase kinase-3 (GSK3A per assay name; protocol says GSK3B); assay: compounds binding glycogen synthase kinase-3 – biochemical, small-molecule microarray, 635 nm fluorescence, GSK3A, primary screen (AID 1103); settings: fluorescence 635 nm, higher = more signal; further: the record names both GSK3A and GSK3B
[7] = biological target: Epidermal growth factor receptor (Homo sapiens) (UniProt P00533); assay: compounds binding epidermal growth factor receptor – biochemical, small-molecule microarray, 635 nm fluorescence, primary screen (AID 1104); settings: EGFR binding, higher = more signal;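 further: score merges 667 nm emission intensity with spot signal to noise over triplicate slides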
Sequence of Epidermal growth factor receptor (Homo sapiens) (P00533 whole entry, looked up): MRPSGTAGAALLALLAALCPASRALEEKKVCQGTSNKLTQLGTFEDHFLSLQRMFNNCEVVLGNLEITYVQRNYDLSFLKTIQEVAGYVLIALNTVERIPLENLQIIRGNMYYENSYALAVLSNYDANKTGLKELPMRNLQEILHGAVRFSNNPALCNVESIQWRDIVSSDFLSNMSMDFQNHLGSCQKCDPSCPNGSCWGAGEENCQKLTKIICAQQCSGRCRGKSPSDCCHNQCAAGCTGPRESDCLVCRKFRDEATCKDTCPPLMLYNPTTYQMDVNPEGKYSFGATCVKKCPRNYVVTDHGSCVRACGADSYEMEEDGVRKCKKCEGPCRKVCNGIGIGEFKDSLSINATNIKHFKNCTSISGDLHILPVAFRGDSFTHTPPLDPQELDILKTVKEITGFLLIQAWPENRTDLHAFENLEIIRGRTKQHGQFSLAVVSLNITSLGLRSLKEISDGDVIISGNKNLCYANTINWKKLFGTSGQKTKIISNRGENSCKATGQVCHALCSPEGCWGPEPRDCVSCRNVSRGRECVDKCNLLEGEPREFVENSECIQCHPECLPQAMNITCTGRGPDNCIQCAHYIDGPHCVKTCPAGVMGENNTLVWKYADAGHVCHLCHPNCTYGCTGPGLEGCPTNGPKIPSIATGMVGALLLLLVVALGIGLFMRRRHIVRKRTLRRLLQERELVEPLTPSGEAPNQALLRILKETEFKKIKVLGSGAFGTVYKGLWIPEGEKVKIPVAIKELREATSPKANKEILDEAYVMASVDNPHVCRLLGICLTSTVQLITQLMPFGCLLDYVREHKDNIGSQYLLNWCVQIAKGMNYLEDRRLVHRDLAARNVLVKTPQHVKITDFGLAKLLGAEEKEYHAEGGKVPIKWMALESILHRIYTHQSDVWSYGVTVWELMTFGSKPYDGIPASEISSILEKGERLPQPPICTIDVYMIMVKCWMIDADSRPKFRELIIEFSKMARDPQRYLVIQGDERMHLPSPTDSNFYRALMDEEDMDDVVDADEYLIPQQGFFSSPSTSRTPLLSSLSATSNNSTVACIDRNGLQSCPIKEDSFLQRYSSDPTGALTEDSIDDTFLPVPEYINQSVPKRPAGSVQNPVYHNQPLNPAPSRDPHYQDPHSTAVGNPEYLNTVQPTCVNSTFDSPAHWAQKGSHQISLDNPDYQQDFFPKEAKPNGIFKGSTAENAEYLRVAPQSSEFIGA

[8] = biological target: Follistatin-related protein 3 (Homo sapiens) (UniProt O95633); assay: compounds binding follistatin-related protein 3 – biochemical, small-molecule microarray, 635 nm fluorescence, primary screen (AID 1105); settings: FSTL3 binding, higher = more signal;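 further: score merges emission near 667 nm and signal to noise per printed spot across three slides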
Sequence of Follistatin-related protein 3 (Homo sapiens) (O95633 whole entry, looked up): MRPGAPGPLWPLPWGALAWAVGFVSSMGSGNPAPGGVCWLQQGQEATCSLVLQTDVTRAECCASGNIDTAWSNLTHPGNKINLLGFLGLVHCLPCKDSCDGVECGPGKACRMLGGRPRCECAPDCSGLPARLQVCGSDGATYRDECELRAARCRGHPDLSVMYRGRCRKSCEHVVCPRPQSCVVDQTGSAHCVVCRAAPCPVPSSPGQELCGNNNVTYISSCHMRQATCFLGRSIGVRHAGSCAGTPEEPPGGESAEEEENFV

[9] = biological target: Dickkopf-related protein 1 (Homo sapiens) (UniProt O94907); assay: small molecules binding DKK1 protein – biochemical, small-molecule microarray, 635 nm fluorescence scan, primary screen (AID 1106); settings: higher = more signal;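 further: score merges emission near 667 nm with signal to noise over three replicate slides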
Sequence of Dickkopf-related protein 1 (Homo sapiens) (O94907 whole entry, looked up): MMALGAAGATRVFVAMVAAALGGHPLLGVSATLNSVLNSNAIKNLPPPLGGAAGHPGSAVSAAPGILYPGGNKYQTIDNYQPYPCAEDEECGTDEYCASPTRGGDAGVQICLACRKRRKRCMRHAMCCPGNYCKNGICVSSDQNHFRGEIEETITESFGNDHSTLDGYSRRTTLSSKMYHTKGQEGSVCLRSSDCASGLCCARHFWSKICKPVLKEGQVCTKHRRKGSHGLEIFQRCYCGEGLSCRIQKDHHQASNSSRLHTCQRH

[10] = test system: Inhibin beta A chain (activin A); assay: small molecules binding activin A – biochemical, small-molecule microarray, 635 nm fluorescence scan, primary screen (AID 1107); settings: INHBA, higher = more signal;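 further: mouse activin A protein probed at 4.33 µg/mL on printed slides; score merges bound-protein fluorescence near 667 nm with spot signal-to-noise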
[11] = test system: Human papillomavirus type 1a protein E7 (residues 44-93); assay: small molecules binding HPV E7 44-93 – biochemical, small-molecule microarray, residues 44-93, 635 nm fluorescence, primary screen (AID 1108); settings: fluorescence 635 nm, higher = more signal;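 further: E7 fragment applied at 1 µg/mL in TBST for 1 h at 4 C; score combines spot fluorescence with its signal to noise ratio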
[12] = hepatitis C replication reporter changes, two-sided – Huh7 cells, luciferase reporter, HCV replication inhibitor project, primary screen (AID 1109); settings: Huh7 HCV replicon luciferase reporter, 48 h; higher = more signal;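 further: huh7 hepatoma cells harbouring a luciferase neomycin HCV replicon reporter; luciferase luminescence as measure of HCV replicon replication; test concentration not given here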
[13] = biological target: Left-right determination factor 2 (Homo sapiens) (UniProt O00292); assay: small molecules binding LEFTY2 protein – biochemical, small-molecule microarray, 635 nm fluorescence scan, primary screen (AID 1110); settings: higher = more signal
Sequence of Left-right determination factor 2 (Homo sapiens) (O00292 whole entry, looked up): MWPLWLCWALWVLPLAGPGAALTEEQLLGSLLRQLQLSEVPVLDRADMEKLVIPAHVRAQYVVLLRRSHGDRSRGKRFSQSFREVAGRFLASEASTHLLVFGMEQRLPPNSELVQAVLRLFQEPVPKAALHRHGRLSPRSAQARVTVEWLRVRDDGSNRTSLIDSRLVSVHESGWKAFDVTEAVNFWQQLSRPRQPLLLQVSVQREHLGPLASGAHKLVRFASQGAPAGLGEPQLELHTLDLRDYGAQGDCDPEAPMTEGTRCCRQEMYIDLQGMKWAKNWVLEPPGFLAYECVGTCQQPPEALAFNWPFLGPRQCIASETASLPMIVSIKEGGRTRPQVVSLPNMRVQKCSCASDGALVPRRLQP

[14] = biological target: Calmodulin-1 (Homo sapiens) (UniProt P0DP23); assay: small molecules binding calmodulin-1 with EGTA – biochemical, small-molecule microarray, Cy5-labelled CALM1, profiling panel (AID 1111); settings: Cy5-CALM1 binding fluorescence, higher = more signal;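 further: labelled calmodulin applied in Tris saline Tween buffer holding calcium plus EGTA and DTT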
[15] = biological target: Calmodulin-1 (Homo sapiens) (UniProt P0DP23); assay: small molecules binding Ca-loaded calmodulin-1 – biochemical, small-molecule microarray, Cy5-labelled CALM1, plus calcium, artefact control for SMM control-protein annotation, profiling panel (AID 1112); settings: Cy5-CALM1 binding fluorescence, higher = more signal;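 further: score merges spot fluorescence with signal to noise from triplicate slides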
[16] = probe aWnt5a binding to arrayed compounds – biochemical, biotinylated probe, 635/667 nm fluorescence, primary screen (AID 1113); settings: small-molecule microarray, higher = more signal;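 further: score merges 667 nm fluorescence intensity with signal-to-noise per printed feature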
[17] = probe aShh binding to arrayed compounds – biochemical, biotinylated probe, 635/667 nm fluorescence, primary screen (AID 1114); settings: small-molecule microarray, higher = more signal;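 further: probe is biotin-labelled aShh protein from a stem cell growth factor screen; measures binding of labelled protein to compounds printed on the slide; score merges feature fluorescence at 667 nm with signal-to-noise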
[18] = probe aNog binding to arrayed compounds – biochemical, biotinylated probe, 635/667 nm fluorescence, primary screen (AID 1115); settings: small-molecule microarray, higher = more signal;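 further: probe is biotinylated aNog protein used at 0.15 µg/mL for 1 h at 4 C; z-score combines 667 nm fluorescence of each spot with its signal to noise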
[19] = biological target: Torsin-1A-interacting protein 1 (Homo sapiens) (UniProt Q5JTV8); assay: compound microarray binding of lysate hLAP1 – cell lysate, small-molecule microarray, COS7 lysate, 635/667 nm fluorescence, primary screen (AID 1116); settings: 635 nm fluorescence, higher = more signal
Sequence of Torsin-1A-interacting protein 1 (Homo sapiens) (Q5JTV8 whole entry, looked up): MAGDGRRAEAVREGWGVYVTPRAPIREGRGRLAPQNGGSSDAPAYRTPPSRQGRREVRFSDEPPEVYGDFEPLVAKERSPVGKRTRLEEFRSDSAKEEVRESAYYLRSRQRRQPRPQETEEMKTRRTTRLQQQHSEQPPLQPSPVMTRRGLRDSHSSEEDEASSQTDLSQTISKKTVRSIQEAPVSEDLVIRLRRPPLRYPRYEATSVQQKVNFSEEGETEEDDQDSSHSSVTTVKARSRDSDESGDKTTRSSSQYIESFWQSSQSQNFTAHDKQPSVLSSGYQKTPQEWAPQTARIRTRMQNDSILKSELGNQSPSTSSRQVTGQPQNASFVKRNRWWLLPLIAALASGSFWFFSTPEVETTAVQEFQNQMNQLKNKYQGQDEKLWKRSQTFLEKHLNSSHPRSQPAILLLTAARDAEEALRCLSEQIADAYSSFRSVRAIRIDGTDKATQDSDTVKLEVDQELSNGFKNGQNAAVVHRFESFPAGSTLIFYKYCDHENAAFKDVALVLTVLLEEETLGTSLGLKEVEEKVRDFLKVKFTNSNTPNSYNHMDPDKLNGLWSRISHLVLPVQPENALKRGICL

[20] = biological target: Alpha-bungarotoxin (Bungarus multicinctus) (UniProt P60615); assay: compounds binding labelled alpha-BTX control protein – biochemical, small-molecule microarray, Alexa647 label, 635/667 nm fluorescence, artefact control for SMM control protein annotation, profiling panel (AID 1117); settings: alpha-BTX-A647 binding fluorescence, higher = more signal
Sequence of Alpha-bungarotoxin (Bungarus multicinctus) (P60615 whole entry, looked up): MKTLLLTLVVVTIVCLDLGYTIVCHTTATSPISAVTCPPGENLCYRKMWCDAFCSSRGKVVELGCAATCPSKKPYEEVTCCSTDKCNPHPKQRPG

SMILES | composite z-score [1] | composite z-score [2] | composite z-score [3] | z-score [4] | composite z-score [5] | composite z-score [6] | composite z-score [7] | composite z-score [8] | composite z-score [9] | composite z-score [10] | composite z-score [11] | z-score [12] | composite z-score [13] | composite z-score [14] | composite z-score [15] | composite z-score [16] | composite z-score [17] | composite z-score [18] | composite z-score [19] | composite z-score [20]
CC(=O)n1cc(C(O)C2C=CC3C(=O)N(c4ccccc4)C(=O)C3N2Nc2ccc(C#N)cc2)c2ccccc21 (stereo not given) | 0.696 | 0.415 | 1.07 | 0.888 (inactive) | 0.879 | 0.186 | -0.105 | 0.0519 | -0.817 | 0.854 | 1.48 | -0.41 | -0.125 | 0.449 | -0.577 | 0.155 | 0.385 | 1.02 | 0.557 | 0.645
C=CCOC(=O)[C@@H]1[C@H]2C(=O)O[C@H](c3ccccc3)[C@H](c3ccccc3)N2[C@H](c2ccc(OCCOC(=O)[C@H]3C[C@H]4C(=O)N[C@@H](Cc5ccccc5)C(=O)N4[C@H]3c3ccc(O)cc3)cc2)[C@@]12C(=O)Nc1ccc(I)cc12 | 1.54 | 0.232 | 0.163 | 0.00712 (inactive) | 1.22 | 1.33 | 0.906 | 1.29 | 1.26 | -0.418 | 1.06 | -2.78 | 0.866 | -0.0584 | -1.26 | -0.135 | 0.302 | 0.116 | 1.03 | 1.66
CCCCCN1CC=CC23O[C@@H]4C=CCCOC(=O)C4[C@H]2C(=O)N(CCCO)[C@@H]3C1=O (stereo not given in full) | 1.06 | -0.117 | -0.141 | -0.588 (inactive) | -0.0549 | -0.452 | -0.928 | -0.344 | 0.0124 | -0.166 | -0.337 | -0.726 | -0.43 | -0.162 | -0.591 | -0.198 | -0.283 | -0.0125 | -0.643 | -0.546
O=C1O[C@@H](c2ccccc2)[C@@H](c2ccccc2)N2[C@@H](c3ccc(O)cc3)[C@]3(C(=O)Nc4ccc(C#CCCO)cc43)[C@@H](C(=O)N3CCCCCCC3)[C@H]12 | 1.83 | 1.7 | 1.07 | 0.62 (inactive) | 0.837 | 0.78 | 0.201 | 1.43 | 0.843 | 1.67 | 0.777 | -1.18 | 0.51 | 2.37 | 1.05 | 0.861 | -0.116 | 2.68 | 3.66 | 2.14
O=C1OCCC/C=C\[C@H]2OC34C=CCN(CCN5CCOCC5)C(=O)[C@H]3N(CCO)C(=O)[C@@H]4C12 (stereo not given in full) | 1.66 | -0.214 | 0.0583 | -1.15 (inactive) | -0.506 | -0.707 | -0.676 | -1.14 | -0.507 | -0.68 | -0.359 | 0.0112 | -0.416 | -0.0877 | 0.124 | -0.176 | -0.2 | 0 | -0.0137 | -0.938
CCCC[C@H]1C[C@@H]1[C@@H]1N(P(=O)(c2ccccc2)c2ccccc2)[C@](CO)(c2ccccc2)CC12CC2 | 1.09 | 0.639 | 1.01 | -4.35 (inactive) | 0.104 | -0.571 | -0.395 | -0.177 | -1.47 | 0.846 | 0.992 | -2.4 | -1.58 | 1.85 | 1.08 | 0.188 | 0.562 | 1.75 | 0.0187 | -0.0785
CN(C)CCCCNC(=O)[C@@H]1C[C@@H]2C(=O)N[C@@H](CCCCN)C(=O)N2[C@@H]1c1cccc(OCCO)c1 | 1.9 | 0.123 | 0.74 | -0.239 (inactive) | -0.383 | 0.0265 | -1.22 | -0.795 | -0.988 | 0.0049 | 0.572 | -0.289 | -1.55 | -0.328 | -0.547 | -0.12 | 0.0735 | 0.42 | 0.482 | -0.863
COC(=O)[C@@]1(Cc2ccccc2)[C@H]2c3cc(C(=O)N(C)C)n(Cc4ccccc4)c3C[C@H]2CN1C(=O)c1ccccc1 | 1.05 | 0.855 | 0.816 | -1.03 (inactive) | 0.69 | -0.0617 | -0.262 | 0.383 | -0.61 | 0.735 | 0.104 | -1.13 | -0.586 | 0.733 | 0.0453 | 0.3 | 1.63 | 0.837 | 0.706 | 0.273
COC(=O)[C@@]1(Cc2ccc(F)cc2)[C@H]2c3cc(C(=O)N4CCCC4)n(Cc4ccc(Cl)c(C(F)(F)F)c4)c3C[C@H]2CN1C(=O)c1ccccc1 | 1.11 | 2.11 | 1.58 | -0.767 (inactive) | 0.879 | 0.864 | 0.477 | 1.18 | -0.652 | 0.864 | 1.37 | -2.42 | 0.04 | 2.51 | 1.42 | 0.963 | 2.64 | 1.16 | 1.68 | 1.57
CCCCN1CC=CC23O[C@@H]4C=CCCOC(=O)C4[C@H]2C(=O)N(CCCO)[C@@H]3C1=O (stereo not given in full) | -1.07 | -0.132 | -0.114 | -1.21 (inactive) | -0.649 | -1.12 | -0.597 | -0.739 | -0.0604 | 0.824 | -0.73 | -1.1 | -0.513 | -0.479 | -0.503 | -0.196 | -0.2 | -0.0784 | -0.643 | -1.13
Cc1ccc(N2C(=O)c3ccccc3[C@](C)(C(=O)NCCN3CCOCC3)[C@@H]2c2ccc(CO)cc2)nc1 | 0.0614 | 0.0511 | 0.858 | 0.219 (inactive) | -1.01 | -1.73 | -1.41 | -1.74 | -0.979 | -0.472 | -0.742 | 0.548 | -1.28 | -0.597 | -0.583 | -0.228 | 0.0442 | -0.244 | -0.869 | -1.44

From PubChem BioAssay
